# Source: PubChem BioAssay (The Scripps Research Institute Molecular Screening Center)
# IDE cell activ: activators of human insulin-degrading enzyme in cells; P14735; HEK cells, FAbeta-B cleavage, fluorescence polarization; 0% vehicle, 100% cell-free pure enzyme wells; activation, % at 5.96 µM; 0.073% of 340,000 active; AID 493087;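 active = activation above the mean of all tested compounds plus 3 SD, set per screening campaign, cut at about 17% in these data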
# Target sequence (P14735 whole entry, looked up): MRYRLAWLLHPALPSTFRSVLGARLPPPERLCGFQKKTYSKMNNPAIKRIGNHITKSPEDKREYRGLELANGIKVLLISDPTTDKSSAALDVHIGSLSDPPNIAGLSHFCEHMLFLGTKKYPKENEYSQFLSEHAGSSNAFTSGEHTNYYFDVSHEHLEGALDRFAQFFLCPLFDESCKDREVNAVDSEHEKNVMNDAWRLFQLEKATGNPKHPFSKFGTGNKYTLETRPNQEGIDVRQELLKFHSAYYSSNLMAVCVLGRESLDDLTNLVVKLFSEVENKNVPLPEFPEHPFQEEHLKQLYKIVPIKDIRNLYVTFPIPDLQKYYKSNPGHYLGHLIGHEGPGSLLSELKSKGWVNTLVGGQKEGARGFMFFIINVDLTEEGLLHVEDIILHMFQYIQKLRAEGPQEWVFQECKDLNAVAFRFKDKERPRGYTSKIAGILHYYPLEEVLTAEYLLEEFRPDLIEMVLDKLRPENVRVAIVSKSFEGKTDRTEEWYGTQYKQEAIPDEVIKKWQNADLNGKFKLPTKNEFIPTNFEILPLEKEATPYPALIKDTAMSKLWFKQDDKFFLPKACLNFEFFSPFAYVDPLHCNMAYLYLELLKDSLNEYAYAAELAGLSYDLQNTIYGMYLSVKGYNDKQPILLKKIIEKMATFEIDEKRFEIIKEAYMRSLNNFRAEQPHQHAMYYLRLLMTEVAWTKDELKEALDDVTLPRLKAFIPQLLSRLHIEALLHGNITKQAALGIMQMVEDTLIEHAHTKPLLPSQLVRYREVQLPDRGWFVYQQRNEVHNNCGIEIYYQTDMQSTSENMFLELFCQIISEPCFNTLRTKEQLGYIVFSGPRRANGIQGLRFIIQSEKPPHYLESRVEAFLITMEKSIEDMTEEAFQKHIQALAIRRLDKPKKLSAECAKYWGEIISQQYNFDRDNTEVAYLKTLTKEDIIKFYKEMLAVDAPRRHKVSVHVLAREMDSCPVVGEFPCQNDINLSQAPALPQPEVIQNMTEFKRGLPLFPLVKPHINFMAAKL
# Rin1 Abl inh: inhibitors of human Rin1-Abl protein interaction. TR-FRET Rin1/Abl binding, biochemical. inhibition, % at 7.35 µM. 0.4% of 360,000 active. AID 588664; in the data active = inhibition above about 5%, passing the limit was not always enough
# IDE cell inh: inhibits human insulin-degrading enzyme in HEK cells. P14735. FAbetaB cleavage, fluorescence polarization. 0.41% of 320,000 active. inhibition, % at 5.59 µM;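 active = percent inhibition above the average of all tested compounds plus 3 SD, set per screening campaign, cut at about 16% in these data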;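 note: IDE supplied by intact live HEK cells; FP after avidin binding of uncleaved biotin substrate so inhibition keeps polarization high; 0% = DMSO wells and 100% = 60 µM reference IDE inhibitor Ii1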
# PKA-R1A act: activates the PKA-R1A holoenzyme complex | P00514+P68181 | PKA-R1A dissociation, Cy5-IP20 fluorescence polarization; scaled: DMSO 0%, 113 µM cGMP 100% | activation, % at 11.4 µM | 0.083% of 340,000 active | AID 504707;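 active = percent activation above the mean of all tested compounds plus 3 SD, cut at about 19% in these data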;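 note: higher means more PKAc released from R1A so a rise in polarization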
# PKA-R2B act: activates the human PKA-R2B holoenzyme complex; PKA-R2B holoenzyme dissociation, Cy5-IP20 fluorescence polarization; R2B truncated from residue 108, S112A mutant; 0% DMSO only, 100% 113 µM cGMP; activation, % at 11.4 µM; 0.079% of 340,000 active; AID 504700;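 active = activation above a cutoff set at the mean over all compounds plus 3 SD, cut at about 18% in these data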;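 note: higher means more holoenzyme dissociation and a rise in polarization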
# E coli Lon inh: E. coli protease La inhibition. inhibition, % at 7.94 µM. purified E. coli Lon protease, fluorescence polarization. P0A9M0. 0.42% of 360,000 active; in the data active = inhibition above about 13%, passing the limit was not always enough;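 note: 0% = enzyme with probe and DMSO and 100% = no enzyme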
# R2B FP artifact: fluorescence polarization artifact in PKA-R2B activator counter-screen; 6% of 270 active; shares compounds with PKA-R2B act; AID 504796; activation, % at 11.4 µM; FP artifact counterscreen; in the data active = activation above about 20%;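 note: Cy5 labelled IP20 peptide probe with compound but no PKA protein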
# PKA-R2B act conf: confirmation of human PKA-R2B complex activators | shares compounds with PKA-R2B act | fluorescence polarization, activation | activation, % at 11.4 µM | 9% of 270 active | AID 504797; in the data active = activation above about 19%
# R1A FP artifact: FP assay interference, PKA-R1A counter-screen; shares compounds with PKA-R1A act; Cy5-IP20 peptide alone, fluorescence polarization artifact counterscreen; activation, % at 11.4 µM; 7% of 280 active; AID 504799;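 active = mean activation over triplicate runs exceeds the adjusted cutoff derived for the parent primary screen, cut at about 19% in these data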;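 note: no PKA protein present so any polarization rise reflects compound interference; 0% = tracer peptide mix alone and 100% = mix with added PKA catalytic subunit; higher means stronger polarization artifact and likely false positive in parent screen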
# PKA-R1A act conf: PKA-R1A complex activation, confirmation; shares compounds with PKA-R1A act; Cy5-IP20 fluorescence polarization, PKA-R1A holoenzyme dissociation; activation, % at 11.4 µM; 9% of 280 active; AID 504800;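 active = mean activation over replicate wells exceeds the adjusted hit threshold taken from the earlier primary screen, cut at about 20% in these data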;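 note: 0% = holoenzyme mix with DMSO only and 100% = cGMP-activated control wells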
# Rin1-Abl confirm: Rin1-Abl interaction inhibition confirmation; shares compounds with Rin1 Abl inh; TR-FRET Rin1-Abl binding, purified proteins; inhibition, % at 7.35 µM; 49% of 1,300 active; AID 602124
# GFP quencher: quenches GFP fluorescence, counter-screen for Rin1-Abl inhibitors | shares compounds with Rin1 Abl inh | inhibitors/quenchers counterscreen | inhibition, % at 6.75 µM | 8.5% of 1,300 active;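 note: ABL1-eGFP fusion protein alone without its partner RIN1-SBP; 0% = protein with vehicle and 100% = wells lacking protein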
# GFP quench dose: GFP fluorescence interference dose response; shares compounds with Rin1 Abl inh; GFP fluorescence interference/quenching counterscreen; IC50, µM; 230 tested, under 10 active; call rule not given here;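 note: ABL1-eGFP fusion protein alone without its RIN1 binding partner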
# * marks the source's active call; other numbers are inactive results; . = no result shown. Hits are enriched below; roughly 1.3% of the tested compounds scored in any of these assays. Cut-off read from the data, not from the text of the source, unless noted: active = inhibition above about 6.5%; inactive = the rest.
SMILES,IDE cell activ,Rin1 Abl inh,IDE cell inh,PKA-R1A act,PKA-R2B act,E coli Lon inh,R2B FP artifact,PKA-R2B act conf,R1A FP artifact,PKA-R1A act conf,others
Cc1cc(C)c(C)c(S(=O)(=O)N2CCC(C(=O)NNC(=O)c3ccccc3O)CC2)c1C,5.6,-1.1,-2.0,46.8*,46.1*,4.3,53.2*,43.8*,53.2*,44.8*,
CN(C)Cc1c(OC(=O)c2ccc(N)cc2)ccc2ccccc12,-2.4,-1.1,.,0.8,-0.8,2.1,.,.,.,.,
CCN(CC)c1ccc(C(=C2C=CC(=[N+](CC)CC)C=C2)c2ccc(S(=O)(=O)O)cc2S(=O)(=O)[O-])cc1,0.7,-19.2,.,34.0*,39.0*,-7.1,49.2*,48.5*,49.2*,52.3*,
O=C(NCc1ccco1)c1cccc2c1C(=O)c1ccc(N3CCC(N4CCCCC4)CC3)cc1S2(=O)=O,.,-10.9,.,19.6*,5.8,-31.7,.,.,3.5,1.3,
Cc1cc(C)cc(C(=O)NCC(=O)OCC(=O)c2c(N)n(C)c(=O)n(C)c2=O)c1,-2.3,-0.8,3.3,4.1,0.5,-5.2,.,.,.,.,
Cc1ccccc1CNC1CCCCC1,2.0,0.0,7.6,-9.0,-8.7,-9.7,.,.,.,.,
CCOP1(=O)OCC2OC(n3cnc4c(N)ncnc43)C(O)C2O1 (stereo unspecified),0.3,0.2,5.6,102.3*,90.9*,3.0,3.3,65.0*,3.3,75.9*,
Cc1oc2ccc(OCc3c(F)cccc3Cl)cc2c1C(=O)O,-2.3,1.6,-0.5,51.4*,26.6*,6.0,45.0*,51.9*,45.0*,50.7*,
Cn1cc(S(=O)(=O)N2CCOCC2)cc1C(=O)NCCc1ccccc1,3.1,-1.2,1.8,-7.6,-3.8,3.1,.,.,.,.,
Cc1ccc(NC(=O)CS(=O)CC(=O)N(C(C)C(=O)NC2CCCCC2)C(C)(C)C)cc1 (stereo unspecified),4.3,0.8,0.3,-4.7,-2.9,-2.0,.,.,.,.,
COc1ccc(-c2nc(=S)n3ccsc3n2)cc1OC,-1.9,-4.4,-7.7,5.2,-9.4,-5.7,.,.,.,.,
Nc1nc2c(nc(Br)n2[C@@H]2O[C@@H]3COP(=O)(O)O[C@H]3[C@H]2O)c(=O)[nH]1,6.6,-2.0,0.8,52.6*,77.5*,7.2,-0.1,78.0*,-0.1,50.4*,
Cc1ccc(COc2ccsc2C(=O)O)cc1,1.4,1.7,.,6.0,3.0,-6.0,.,.,.,.,
CC(C)OC(=O)Nc1ccc2c(c1)N(C(=O)CCN1CCOCC1)c1ccccc1CC2,-1.6,3.3,0.6,1.6,4.2,4.9,.,.,.,.,
O=S(=O)(Nc1cc2nc3ccccc3nc2n1Cc1ccccc1)c1ccc(Cl)cc1,-12.7,29.6*,9.3,-5.2,21.8*,-104.3,1.4,7.2,.,.,Rin1-Abl confirm=28.3*;GFP quencher=-1.8;GFP quench dose=>67.5
CN(C)c1ccc(C(=O)OCC(=O)Nc2ccc(S(N)(=O)=O)cc2)cc1,7.6,0.3,-6.8,45.7*,48.4*,-0.1,58.4*,59.4*,58.4*,62.5*,
CCCn1c(SCC(=O)N2CCCC2)nc2c1c(=O)n(C)c(=O)n2C,-3.1,-1.8,8.5,21.4*,-4.0,9.0,.,.,-2.0,-1.8,
O=C(CN1C(=O)CCC1=O)c1ccc(-c2ccccc2)cc1,-5.8,0.3,5.4,3.0,-6.0,-11.8,.,.,.,.,
CC(C)N(Cc1cnn(C)c1)C(=O)C1CCC(=O)N(CCc2cccc(F)c2)C1 (stereo unspecified),3.0,0.3,.,-3.4,-3.2,1.6,.,.,.,.,
CC1=C/C(=C(/c2cc(C)c(O)c(Br)c2)c2ccccc2S(=O)(=O)O)C=C(Br)C1=O,4.8,3.6,0.8,35.3*,27.6*,19.9,51.1*,45.5*,51.1*,49.3*,
Cc1cc(N2CCCC2=O)ccc1S(=O)(=O)N1CCOCC1,-0.5,0.3,-1.3,12.4,23.2*,-8.3,0.9,5.2,.,.,
CCC1NC(=O)c2cc(S(N)(=O)=O)c(Cl)cc2N1 (stereo unspecified),3.1,-3.6,0.7,10.3,21.3*,-8.4,4.5,2.1,.,.,
Cc1cccc(C(=O)OCC(=O)NC(C)CCc2ccccc2)c1O (stereo unspecified),5.9,-0.1,3.6,-10.1,-10.6,-3.7,.,.,.,.,
CC1=CC2=NC(=O)CC(C)(C(=O)N(CC(=O)NC(C)(C)C)C3CCCC3)N2C=C1 (stereo unspecified),1.4,3.3,1.3,-3.9,22.3*,-2.1,-1.2,-1.1,.,.,
CCC(CO)Oc1cc(NCc2ccc(Cl)cc2Cl)c2ncn(C(C)C)c2c1 (stereo unspecified),5.2,4.8,2.8,-3.7,-11.5,3.8,.,.,.,.,
SMILES,IDE cell activ,Rin1 Abl inh,IDE cell inh,PKA-R1A act,PKA-R2B act,E coli Lon inh,R2B FP artifact,PKA-R2B act conf,R1A FP artifact,PKA-R1A act conf,others
Cc1nnc(SCc2cc(=O)[nH]c(=S)[nH]2)s1,4.4,-2.0,0.1,1.2,-9.1,8.4,.,.,.,.,
Cc1cc(=O)n2[nH]c(NCc3c(F)cccc3Cl)nc2n1,1.5,2.8,3.4,60.2*,72.3*,4.6,103.1*,92.7*,103.1*,99.9*,
O=C(NCc1ccc(F)cc1)c1cccc2c1C(=O)c1ccc(N3CCC(N4CCCCC4)CC3)cc1S2(=O)=O,.,-13.0,.,-3.9,-0.2,-40.7,.,.,.,.,
O=C(CNC(=O)C1CC1)Nc1ccc(F)c(F)c1F,2.2,-0.9,2.1,3.5,-3.7,2.8,.,.,.,.,
COc1ccc(CCNC(=O)c2ccc(OC)c(OC)c2)cc1OC,1.0,-4.1,-4.9,-6.9,3.1,-7.9,.,.,.,.,
Nc1ncnc2c1nc(Br)n2[C@@H]1O[C@@H]2COP(=O)(O)O[C@H]2[C@H]1O,6.8,0.8,2.6,116.6*,107.3*,-1.6,-1.7,97.8*,-1.7,105.6*,
Cc1ccc(NC2=CC(=O)C(=O)c3ccccc32)c(C)c1,6.5,-2.4,-3.0,7.7,4.6,-7.3,.,.,.,.,
COc1ccc(C2C(C(C)=O)=C(C)N=c3s/c(=C\c4ccco4)c(=O)n32)c(OC)c1 (stereo unspecified),-2.9,-1.2,5.0,-14.1,4.7,-2.7,.,.,.,.,
